These results are taken from PubChem BioAssay (EPA / NIEHS).

In assay [1] the target is Estrogen receptor (Homo sapiens) (UniProt P03372). The experiment in a line: OT_ERa_GFPERaERE_0480: Odyssey Thera (OT) 8-hour HeLa Transcription Induction Assay for Estrogen Receptor (AID 2283381; active means hit-call score of the fitted dose curve at least 0.9, where 1 is the maximum; inactive means score below 0.9). The essentials: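 HeLa cells dosed with compound and imaged by fluorescence microscopy at 8 h; GFP induction from an ERE reporter quantified by high-content image analysis and fitted as gain of signal against DMSO baseline.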
Estrogen receptor (Homo sapiens), sequence (P03372 whole entry, looked up): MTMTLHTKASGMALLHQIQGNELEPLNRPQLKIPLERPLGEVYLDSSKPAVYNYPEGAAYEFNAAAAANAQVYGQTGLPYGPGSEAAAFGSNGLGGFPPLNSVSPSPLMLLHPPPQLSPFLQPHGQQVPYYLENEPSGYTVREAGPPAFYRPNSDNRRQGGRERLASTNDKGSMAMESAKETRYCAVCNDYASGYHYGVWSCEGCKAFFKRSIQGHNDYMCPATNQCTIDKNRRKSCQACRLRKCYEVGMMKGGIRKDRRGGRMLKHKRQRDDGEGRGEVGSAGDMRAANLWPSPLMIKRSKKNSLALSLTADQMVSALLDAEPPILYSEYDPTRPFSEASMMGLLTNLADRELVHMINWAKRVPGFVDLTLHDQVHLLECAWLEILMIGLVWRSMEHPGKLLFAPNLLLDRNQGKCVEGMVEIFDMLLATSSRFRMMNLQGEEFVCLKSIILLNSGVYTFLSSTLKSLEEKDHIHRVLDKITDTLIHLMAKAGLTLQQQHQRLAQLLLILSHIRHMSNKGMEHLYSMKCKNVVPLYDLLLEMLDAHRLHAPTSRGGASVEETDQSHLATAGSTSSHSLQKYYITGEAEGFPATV

For assay [2] the target is unchanged. Briefly: OT_ERa_GFPERaERE_0120: Odyssey Thera (OT) 2-hour HeLa Transcription Induction Assay for Estrogen Receptor (AID 2283382). As to the method:
OT_ERa_GFPERaERE_0120 is a cell-based, single-readout assay that uses HeLa, a human cervix cell line, with measurements taken at 2 hours after chemical dosing in a 384-well plate.OT_ERa_GFPERaERE_0120 is one of one assay component(s) measured or calculated from the OT_ERa_GFPERaERE_0120 assay. It is designed to make measurements of fluorescent protein induction, a form of inducible reporter, as detected with optical microscopy: fluorescence microscopy signals by Microscopy technology.Data from the assay component OT_ERa_GFPERaERE_0120 was analyzed into 1 assay endpoint. This assay endpoint, OT_ERa_EREGFP_0120, was analyzed in the positive analysis fitting direction relative to DMSO as the negative control and baseline of activity. Using a type of inducible reporter, measures of receptor for gain-of-signal activity can be used to understand the reporter gene at the pathway-level as they relate to the gene ESR1. Furthermore, this assay endpoint can be referred to as a primary readout, because the performed assay has only produced 1 assay endpoint. To generalize the intended target to other relatable targets, this assay endpoint is annotated to the nuclear receptor intended target family, where the subfamily is steroidal.
All assay endpoints are quantified using high content image analysis algorithms.

The target in assay [3] is Retinoic acid receptor RXR-alpha (Homo sapiens) (UniProt P19793). Briefly: OT_NURR1_NURR1RXRa_0480: Odyssey Thera (OT) 8-hour HEK293T Protein Complementation Assay for Nurr1/retinoid X receptor (RXR) (AID 2283385). The essentials: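 HEK293T cells expressing Nurr1 and RXRα fused to reporter fragments were dosed with compound for 8 hours. Complex formation was read as fluorescence intensity and analysed as gain of signal against DMSO as baseline.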
Retinoic acid receptor RXR-alpha (Homo sapiens), sequence (P19793 whole entry, looked up, the tested form may be a part): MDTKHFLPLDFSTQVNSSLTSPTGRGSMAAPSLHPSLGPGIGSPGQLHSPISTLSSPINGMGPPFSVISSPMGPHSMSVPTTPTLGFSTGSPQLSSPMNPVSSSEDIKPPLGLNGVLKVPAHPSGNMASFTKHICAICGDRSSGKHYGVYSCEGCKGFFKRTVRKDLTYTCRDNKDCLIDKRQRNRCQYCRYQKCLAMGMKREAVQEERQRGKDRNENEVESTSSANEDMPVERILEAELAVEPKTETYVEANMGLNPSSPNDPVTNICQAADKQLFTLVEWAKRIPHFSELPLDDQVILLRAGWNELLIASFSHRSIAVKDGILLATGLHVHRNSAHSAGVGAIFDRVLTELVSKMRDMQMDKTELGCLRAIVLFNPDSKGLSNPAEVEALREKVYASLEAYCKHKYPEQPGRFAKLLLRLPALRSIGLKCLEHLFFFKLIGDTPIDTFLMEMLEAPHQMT

Assay [4] has the same target. Briefly: OT_NURR1_NURR1RXRa_1440: Odyssey Thera (OT) 24-hour HEK293T Protein Complementation Assay for Nurr1/retinoid X receptor (RXR) (AID 2283386). Summed up:
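HEK293T cells were dosed with compound and read 24 h later by fluorescence intensity in a protein-fragment complementation format, where Nurr1–RXRα interaction reconstitutes a split reporter. Activity was fitted as gain of signal relative to DMSO baseline.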

For assay [5], the target named is Peroxisome proliferator-activated receptor gamma (Homo sapiens) (UniProt P37231). The experiment in a line: OT_PPARg_PPARgSRC1_0480: Odyssey Thera (OT) 8-hour Protein-Complementation Assay for Peroxisome Proliferator-activated Receptor Gamma / SRC-1 Co-activator (AID 2283387).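 Further: nuclear to cytoplasmic split Venus YFP fluorescence ratio reporting PPARg SRC-1 interaction.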 Summed up:
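HEK293T transiently transfected with PPARg and SRC-1 fused to Venus YFP fragments, compounds 8 h at 37C. Fixed, Draq5-stained cells imaged; nuclear/cytoplasmic 488 nm fluorescence ratio over at least 350 cells per image; gain fitted versus DMSO.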

The target is the same in assay [6]. The experiment in a line: OT_PPARg_PPARgSRC1_1440: Odyssey Thera (OT) 24-hour Protein-Complementation Assay for Peroxisome Proliferator-activated Receptor Gamma/ SRC-1 Co-activator (AID 2283388). The essentials:
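Transient HEK293T, YFP fragments 1-158/159-239 (mutant IFP1/IFP2) fused to PPARg/SRC-1; 24 h dosing; fix 4% formaldehyde, Draq5; Opera imaging 488/635 nm; N/C ratio, gain vs DMSO.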

In assay [7] the target is Bile acid receptor (Homo sapiens) (UniProt Q96RI1). Briefly: OT_FXR_FXRSRC1_0480: Odyssey Thera (OT) 8-hour HEK293T Protein-Complementation Assay for Farnesoid X receptor/SRC-1 Co-activator (AID 2283383). The essentials:
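HEK293T cells expressing FXR and SRC-1 fused to reporter fragments were dosed with compound for 8 h; fluorescence from the reconstituted reporter marked co-activator recruitment. Gain of signal was fitted against the DMSO baseline.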

The target is the same in assay [8]. The experiment in a line: OT_FXR_FXRSRC1_1440: Odyssey Thera (OT) 24-hour HEK293T Protein-Complementation Assay for Farnesoid X receptor/SRC-1 Co-activator (AID 2283384). Summed up:
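HEK293T cells were dosed with compound and read 24 h later by fluorescence intensity from protein-fragment complementation reporting FXR/SRC-1 co-activator interaction. Gain of signal was fitted relative to DMSO negative control as baseline.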

The nature of assay [9]: CEETOX_H295R_11DCORT: CeeTox H295R High-throughput Steroidogenesis Assay for 11-Deoxycortisol (11DCORT) (AID 2283432; active means hit-call score of the fitted dose curve at least 0.9, where 1 is the maximum; inactive means score below 0.9;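 on AC50: human adrenal H295R cells prestimulated with 10 µM forskolin for 48 h; 11-deoxycortisol secreted into the medium measured by LC-MS/MS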). The settings on record: actives raise or lower the signal. Summed up:
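H295R cells prestimulated 48 h with 10 uM forskolin, then exposed 48 h to chemical in 0.1% DMSO. 11-Deoxycortisol in medium quantified by HPLC-MS/MS after MTBE extraction; bidirectional fit versus DMSO. MTT viability read in same wells.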

The nature of assay [10]: CEETOX_H295R_OHPREG: CeeTox H295R High-throughput Steroidogenesis Assay for OH-Pregnenolone (OHPREG) (AID 2283434; active means hit-call score of the fitted dose curve at least 0.9, where 1 is the maximum; inactive means score below 0.9). The settings on record: actives raise or lower the signal. Summed up:
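H295R cells pre-stimulated 48 h with 10 uM forskolin, then exposed 48 h to chemical in 0.1% DMSO. 17alpha-hydroxypregnenolone in medium quantified by MTBE extraction and HPLC-MS/MS; bidirectional fit versus DMSO, viability checked by MTT.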

Inconclusive results are not listed. Calls of active or inactive are those of the source. How the source made its calls, unless noted: active means hit-call score of the fitted dose curve at least 0.9, where 1 is the maximum; inconclusive means response in the unintended direction; inactive means score below 0.9.

The AC50 is the concentration giving half of the maximal activity seen.

Bile acid receptor (Homo sapiens), sequence (Q96RI1 whole entry, looked up, the tested form may be a part): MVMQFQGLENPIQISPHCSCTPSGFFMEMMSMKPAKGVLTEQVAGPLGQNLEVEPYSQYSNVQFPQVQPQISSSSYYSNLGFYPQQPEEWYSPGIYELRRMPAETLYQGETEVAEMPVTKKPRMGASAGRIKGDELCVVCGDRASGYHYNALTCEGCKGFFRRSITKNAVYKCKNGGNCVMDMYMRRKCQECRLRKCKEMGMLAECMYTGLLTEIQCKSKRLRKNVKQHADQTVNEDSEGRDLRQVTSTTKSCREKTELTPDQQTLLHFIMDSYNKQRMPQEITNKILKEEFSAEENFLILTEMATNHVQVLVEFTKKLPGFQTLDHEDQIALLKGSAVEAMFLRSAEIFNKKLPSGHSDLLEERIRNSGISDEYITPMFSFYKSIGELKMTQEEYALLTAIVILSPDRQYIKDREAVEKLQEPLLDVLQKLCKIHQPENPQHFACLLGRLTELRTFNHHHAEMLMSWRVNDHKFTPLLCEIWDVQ
Peroxisome proliferator-activated receptor gamma (Homo sapiens), sequence (P37231 whole entry, looked up, the tested form may be a part): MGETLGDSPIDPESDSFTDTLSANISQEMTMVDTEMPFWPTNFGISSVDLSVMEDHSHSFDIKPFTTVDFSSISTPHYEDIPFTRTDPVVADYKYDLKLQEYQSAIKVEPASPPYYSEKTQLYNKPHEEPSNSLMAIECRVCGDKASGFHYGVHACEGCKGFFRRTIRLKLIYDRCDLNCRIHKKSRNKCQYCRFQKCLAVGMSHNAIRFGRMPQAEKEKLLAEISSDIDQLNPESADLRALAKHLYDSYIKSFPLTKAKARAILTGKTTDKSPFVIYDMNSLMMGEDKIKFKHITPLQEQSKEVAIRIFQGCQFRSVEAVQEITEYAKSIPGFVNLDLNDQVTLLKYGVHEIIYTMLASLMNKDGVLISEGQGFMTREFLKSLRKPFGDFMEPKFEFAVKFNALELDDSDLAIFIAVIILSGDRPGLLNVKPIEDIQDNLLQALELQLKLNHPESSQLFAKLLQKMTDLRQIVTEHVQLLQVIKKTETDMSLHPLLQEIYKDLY

As for `CS(=O)(=O)OCCCCOS(C)(=O)=O`, the result in assay [1], in [2], in assay [3], in assay [4], in assay [5] and in assay [6] was inactive.

Take `C=CC(C)(O)CCC=C(C)C` (centres undefined): the compound was classed as inactive in [7], in [8], in assay [3], in assay [5] and in assay [6].

Regarding `CCOC(=O)[C@@H](C)Oc1ccc(Oc2nc3ccc(Cl)cc3o2)cc1`, the AC50 in assay [7] was 24 µM (active); in assay [8] it was 50 µM (active). Also, the compound was called inactive in assay [3], in assay [4], in assay [5], in assay [6], in assay [9] and in assay [10].

Take `OCc1cccc(Oc2ccccc2)c1`: the result in assay [7], in [8], in assay [3], in assay [5], in assay [6] and in [10] was inactive.

Consider `CCCCCC(C=O)=Cc1ccccc1`, for which the call in assay [7], in assay [8], in assay [3], in assay [5] and in assay [6] was inactive.

Consider `CCCCCCCCCC(=O)OC`, for which the compound was called inactive in [7], in assay [8], in [4], in [5] and in assay [6].

As to `CCCCCCC(=O)c1ccccc1`, the result in assay [7], in assay [8], in assay [3], in [4], in [5] and in assay [6] was inactive.

With `Nc1ccc(N)c2c1C(=O)c1ccccc1C2=O`, the AC50 in assay [9] is 7.09 µM (active). The compound was called inactive in [10].

For the compound `C=C1CC[C@H](O)C/C1=C/C=C1\CCC[C@]2(C)[C@@H]([C@H](C)/C=C/[C@H](C)C(C)C)CC[C@@H]12`, the values for the AC50 in assay [9] and in [10] were 19.8 µM (active) and 4.66 µM (active), respectively.

Consider `CCCCCCCC(=O)OCC(O)CO` (centres undefined), for which the result in assay [3], in [5] and in [6] was inactive.

Consider `CCCCCCCCC=CCCCCCCCC1=NCCN1CCO`, for which the outcome in [5] and in assay [6] was inactive.

As to `COc1ccc(N=Nc2cc(C)c(N=Nc3ccc(S(=O)(=O)O)cc3)cc2OC)cc1`, the outcome in assay [5], in [6], in [9] and in assay [10] was inactive.

Consider `COc1ccc(CCN2CCC(Nc3nc4ccccc4n3Cc3ccc(F)cc3)CC2)cc1`, for which the AC50 is 1.49 µM (active) in [9] and 0.698 µM (active) in assay [10].

For `C[C@H]1O[C@@H](O[C@H]2[C@@H](O)C[C@H](O[C@H]3[C@@H](O)C[C@H](O[C@H]4CC[C@@]5(C)[C@H](CC[C@@H]6[C@@H]5C[C@@H](O)[C@]5(C)[C@@H](C7=CC(=O)OC7)CC[C@]65O)C4)O[C@@H]3C)O[C@@H]2C)C[C@H](O)[C@@H]1O`, the result in assay [5] and in assay [6] was inactive.

Take `CCCC(=O)OC(C)(C)Cc1ccccc1`: the call in [5] and in assay [6] was inactive.

For the compound `OCC#CCO`, the compound was classed as inactive in assay [4], in [5] and in assay [6].

With `CCCCCCC(CO)CCCC` (centres undefined), the result in [3], in [4], in assay [5] and in assay [6] was inactive.

Turning to `OC[C@H]1O[C@@H]2O[C@H]3[C@H](O)[C@@H](O)[C@@H](O[C@H]4[C@H](O)[C@@H](O)[C@@H](O[C@H]5[C@H](O)[C@@H](O)[C@@H](O[C@H]6[C@H](O)[C@@H](O)[C@@H](O[C@H]7[C@H](O)[C@@H](O)[C@@H](O[C@H]8[C@H](O)[C@@H](O)[C@@H](O[C@H]9[C@H](O)[C@@H](O)[C@@H](O[C@H]1[C@H](O)[C@H]2O)O[C@@H]9CO)O[C@@H]8CO)O[C@@H]7CO)O[C@@H]6CO)O[C@@H]5CO)O[C@@H]4CO)O[C@@H]3CO`, the compound was called inactive in assay [3], in assay [5] and in assay [6].

On to `CCc1ccc(O)cc1`, for which the result in assay [3], in assay [4], in [5] and in [6] was inactive.

In the case of `CN(C)c1cccc(O)c1`, the result in [4], in [5] and in assay [6] was inactive.

With `CCc1cc(Cc2cc(CC)cc(C(C)(C)C)c2O)c(O)c(C(C)(C)C)c1`, the result in assay [5] and in [6] was inactive.

In the case of `CCCCCCCCCCCCCCN(CCO)CCO`, the compound was classed as inactive in assay [5] and in [6].

`O=C(c1ccccc1)C(O)c1ccccc1` (centres undefined): the call in [5] and in assay [6] was inactive.

For the compound `CC=Cc1ccc(OCC)c(O)c1`, the compound was called inactive in [9] and in assay [10].

As for `CC1(C)C(=O)N(Cl)C(=O)N1Br`, the call in assay [5], in [6] and in assay [9] was inactive.

Regarding `CC(C)Nc1nc(N)nc(Cl)n1`, the call in assay [3], in [4], in assay [5], in assay [6], in [9] and in [10] was inactive.

For the compound `CCOc1ccccc1O`, the call in [4], in assay [5] and in assay [6] was inactive.

Turning to `[O-]n1ccccc1=S.[O-]n1ccccc1=S.[Zn+2]`, the outcome in [5] and in [6] was inactive.

On to `C=Cc1ccc(C)cc1`, for which the compound was classed as inactive in assay [4], in assay [5] and in [6].

For the compound `CCCCCCCC/C=C\CCCCCCCC(=O)OCC`, the compound was called inactive in [3], in assay [5] and in [6].

As for `COCCc1ccc(OCC(O)CNC(C)C)cc1` (centres undefined), the concentration at half-maximal activity (AC50) in [9] is 28.6 µM (active). The compound was classed as inactive in [10].

For the compound `CCC(=O)O[C@@H]1C[C@H]2CC[C@]1(C)C2(C)C`, the compound was called inactive in assay [4], in assay [5] and in [6].

Turning to `BrCc1cccc(Oc2ccccc2)c1`, the compound was called inactive in assay [3], in assay [4], in assay [6], in assay [9] and in assay [10].

Turning to `C[Si](C)(C)O[Si](C)(C)C`, the call in [5] and in assay [6] was inactive.

`CC(C)(C)CC(C)(C)c1ccc(OCCOCC[N+](C)(C)Cc2ccccc2)cc1`: the compound was called inactive in assay [9] and in assay [10].

In the case of `CC(CN=Cc1ccccc1O)N=Cc1ccccc1O` (centres undefined), the result in assay [5], in assay [6] and in assay [10] was inactive. In assay [9], the AC50 is 3.89 µM (active).

For `CCOC(=O)C1OC1c1ccccc1` (centres undefined), the compound was called inactive in [3], in assay [4], in assay [5] and in assay [6].

`Clc1ccc(C(c2ccccc2Cl)C(Cl)Cl)cc1` (centres undefined): the compound was classed as inactive in assay [3] and in assay [6].

For `CCCCCCC(C)(C)S`, the result in [3], in assay [4], in assay [5] and in assay [6] was inactive.

For `CCC(C)c1cc([N+](=O)[O-])cc([N+](=O)[O-])c1OC(=O)OC(C)C` (centres undefined), the call in [9] and in assay [10] was inactive.

For `O=C1OC[C@H](Cc2cccc(O)c2)[C@H]1Cc1cccc(O)c1`, the compound was called inactive in [3], in assay [5] and in assay [6].

Regarding `C=C(C)[C@@H]1CC=C(C)C(=O)C1`, the compound was classed as inactive in assay [3], in assay [4] and in assay [6].

In the case of `CN1CCOCC1`, the result in [3], in assay [4], in assay [5] and in assay [6] was inactive.

For `Nc1ccc2cc(S(=O)(=O)O)cc(O)c2c1N=Nc1ccccc1C(F)(F)F`, the call in assay [5] and in assay [6] was inactive.

In the case of `CC(C)CCCCCCCCCCCCCCC(=O)O`, the call in assay [5] and in assay [6] was inactive.
